Here are results for 38 targets from the supplement of paper PMC10849652.

Targets with a hit are over-represented here; the source holds about 7,900 in all. About 0.6% of all pairs of compound and target were hits.

Chain of UniProt Q96BW9 (Q96BW9 whole entry, looked up): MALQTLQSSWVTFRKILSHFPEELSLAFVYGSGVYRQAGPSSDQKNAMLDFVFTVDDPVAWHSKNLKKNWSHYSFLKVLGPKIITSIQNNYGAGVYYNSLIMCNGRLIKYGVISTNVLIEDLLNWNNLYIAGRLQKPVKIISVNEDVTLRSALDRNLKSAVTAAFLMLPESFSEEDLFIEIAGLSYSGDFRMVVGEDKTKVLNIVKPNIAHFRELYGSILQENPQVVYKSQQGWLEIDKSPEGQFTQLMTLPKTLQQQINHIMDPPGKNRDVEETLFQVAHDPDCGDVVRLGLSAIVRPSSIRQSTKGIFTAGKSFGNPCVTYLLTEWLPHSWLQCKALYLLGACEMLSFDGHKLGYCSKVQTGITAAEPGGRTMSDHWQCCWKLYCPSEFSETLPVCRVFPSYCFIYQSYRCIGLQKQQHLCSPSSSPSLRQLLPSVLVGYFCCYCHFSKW
Chain of UniProt O95149 (O95149 whole entry, looked up): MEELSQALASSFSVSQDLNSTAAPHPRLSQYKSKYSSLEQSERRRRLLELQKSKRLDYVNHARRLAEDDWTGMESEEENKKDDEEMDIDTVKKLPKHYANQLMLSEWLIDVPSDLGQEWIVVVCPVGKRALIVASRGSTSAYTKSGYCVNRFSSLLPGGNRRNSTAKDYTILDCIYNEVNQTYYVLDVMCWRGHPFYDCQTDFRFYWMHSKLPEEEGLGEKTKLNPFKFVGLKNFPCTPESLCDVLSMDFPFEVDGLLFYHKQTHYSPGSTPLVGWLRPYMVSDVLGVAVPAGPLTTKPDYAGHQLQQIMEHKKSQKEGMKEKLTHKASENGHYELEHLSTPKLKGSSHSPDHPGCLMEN
Chain of UniProt O14975 (O14975 whole entry, looked up): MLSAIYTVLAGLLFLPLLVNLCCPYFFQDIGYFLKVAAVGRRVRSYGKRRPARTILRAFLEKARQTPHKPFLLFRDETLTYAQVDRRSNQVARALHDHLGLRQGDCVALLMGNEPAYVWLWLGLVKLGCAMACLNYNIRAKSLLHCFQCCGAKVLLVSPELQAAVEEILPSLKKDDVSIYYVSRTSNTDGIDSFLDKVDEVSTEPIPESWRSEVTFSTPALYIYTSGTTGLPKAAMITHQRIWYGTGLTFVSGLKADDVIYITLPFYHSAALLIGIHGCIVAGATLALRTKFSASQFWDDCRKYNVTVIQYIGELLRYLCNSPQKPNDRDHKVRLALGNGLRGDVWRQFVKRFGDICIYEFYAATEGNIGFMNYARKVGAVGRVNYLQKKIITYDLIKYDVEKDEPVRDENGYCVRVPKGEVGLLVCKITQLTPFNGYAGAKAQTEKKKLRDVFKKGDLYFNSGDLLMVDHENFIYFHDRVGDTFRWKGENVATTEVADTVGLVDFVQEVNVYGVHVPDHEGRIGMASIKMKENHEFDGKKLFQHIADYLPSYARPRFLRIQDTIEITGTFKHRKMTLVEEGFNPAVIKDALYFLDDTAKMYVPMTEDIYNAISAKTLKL
Chain of UniProt Q8N1S5 (Q8N1S5 whole entry, looked up): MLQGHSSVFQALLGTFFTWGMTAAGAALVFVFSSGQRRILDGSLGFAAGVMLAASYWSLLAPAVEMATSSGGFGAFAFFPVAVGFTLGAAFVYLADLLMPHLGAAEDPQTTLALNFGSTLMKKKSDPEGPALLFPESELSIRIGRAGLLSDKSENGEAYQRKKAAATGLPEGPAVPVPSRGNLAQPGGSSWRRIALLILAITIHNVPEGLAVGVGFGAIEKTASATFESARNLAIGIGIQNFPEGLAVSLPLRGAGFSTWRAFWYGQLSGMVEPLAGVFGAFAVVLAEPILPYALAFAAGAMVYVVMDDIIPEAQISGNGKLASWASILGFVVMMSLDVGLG
Chain of UniProt O60749 (O60749 whole entry, looked up): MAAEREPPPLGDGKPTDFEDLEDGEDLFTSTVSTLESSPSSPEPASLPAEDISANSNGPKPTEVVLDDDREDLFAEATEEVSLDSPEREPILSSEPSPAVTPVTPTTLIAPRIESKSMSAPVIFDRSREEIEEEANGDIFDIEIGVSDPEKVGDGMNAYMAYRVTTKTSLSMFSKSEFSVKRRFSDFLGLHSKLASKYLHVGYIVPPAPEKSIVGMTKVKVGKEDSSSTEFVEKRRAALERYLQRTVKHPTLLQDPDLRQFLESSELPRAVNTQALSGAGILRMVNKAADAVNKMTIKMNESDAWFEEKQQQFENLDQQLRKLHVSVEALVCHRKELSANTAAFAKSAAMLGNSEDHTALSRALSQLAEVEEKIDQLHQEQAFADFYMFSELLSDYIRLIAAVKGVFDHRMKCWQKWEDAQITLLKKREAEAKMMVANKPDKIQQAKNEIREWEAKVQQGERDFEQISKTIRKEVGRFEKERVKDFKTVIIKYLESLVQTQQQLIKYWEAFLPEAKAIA
Chain of UniProt P50225 (P50225 whole entry, looked up): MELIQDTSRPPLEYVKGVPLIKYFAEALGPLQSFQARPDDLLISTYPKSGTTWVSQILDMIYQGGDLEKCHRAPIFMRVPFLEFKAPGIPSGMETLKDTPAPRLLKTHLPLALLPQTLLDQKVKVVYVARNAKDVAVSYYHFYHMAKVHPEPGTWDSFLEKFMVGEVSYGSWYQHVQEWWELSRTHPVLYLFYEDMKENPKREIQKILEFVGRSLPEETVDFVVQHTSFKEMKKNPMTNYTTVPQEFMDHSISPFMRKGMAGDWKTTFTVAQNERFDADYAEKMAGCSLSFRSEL
Chain of UniProt Q9NYB0 (Q9NYB0 whole entry, looked up): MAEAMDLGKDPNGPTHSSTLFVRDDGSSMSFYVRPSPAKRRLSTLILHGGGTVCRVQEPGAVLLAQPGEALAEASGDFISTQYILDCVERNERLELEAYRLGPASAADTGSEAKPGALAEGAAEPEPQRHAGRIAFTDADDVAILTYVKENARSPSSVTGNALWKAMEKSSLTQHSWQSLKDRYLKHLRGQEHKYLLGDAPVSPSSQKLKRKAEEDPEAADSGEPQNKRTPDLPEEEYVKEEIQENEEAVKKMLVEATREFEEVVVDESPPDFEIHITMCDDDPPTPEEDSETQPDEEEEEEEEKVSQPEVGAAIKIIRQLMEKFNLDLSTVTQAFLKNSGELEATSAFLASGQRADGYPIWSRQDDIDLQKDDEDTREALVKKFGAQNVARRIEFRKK
Chain of UniProt P08047 (P08047 whole entry, looked up): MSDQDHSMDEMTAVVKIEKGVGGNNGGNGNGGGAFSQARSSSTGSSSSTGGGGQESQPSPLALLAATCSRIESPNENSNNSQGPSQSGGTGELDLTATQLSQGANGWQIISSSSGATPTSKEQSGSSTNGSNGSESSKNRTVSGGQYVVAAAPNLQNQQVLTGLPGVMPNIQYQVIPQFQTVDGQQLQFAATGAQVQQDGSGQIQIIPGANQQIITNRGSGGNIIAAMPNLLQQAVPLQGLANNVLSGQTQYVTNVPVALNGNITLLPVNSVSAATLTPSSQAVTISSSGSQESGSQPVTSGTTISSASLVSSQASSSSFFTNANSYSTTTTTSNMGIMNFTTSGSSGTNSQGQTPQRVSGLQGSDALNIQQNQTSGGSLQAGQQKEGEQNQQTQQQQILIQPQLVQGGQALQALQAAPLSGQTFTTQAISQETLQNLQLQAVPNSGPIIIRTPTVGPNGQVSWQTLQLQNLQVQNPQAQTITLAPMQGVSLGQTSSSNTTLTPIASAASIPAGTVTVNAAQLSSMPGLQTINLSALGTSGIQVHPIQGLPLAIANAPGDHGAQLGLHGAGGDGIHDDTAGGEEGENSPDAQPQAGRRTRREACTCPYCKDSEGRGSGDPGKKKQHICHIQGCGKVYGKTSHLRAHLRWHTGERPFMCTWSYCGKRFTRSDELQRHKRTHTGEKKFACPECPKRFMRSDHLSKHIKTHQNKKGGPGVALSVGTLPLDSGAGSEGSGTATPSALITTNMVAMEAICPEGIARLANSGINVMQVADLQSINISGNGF
Chain of UniProt Q8TC07 (Q8TC07 whole entry, looked up): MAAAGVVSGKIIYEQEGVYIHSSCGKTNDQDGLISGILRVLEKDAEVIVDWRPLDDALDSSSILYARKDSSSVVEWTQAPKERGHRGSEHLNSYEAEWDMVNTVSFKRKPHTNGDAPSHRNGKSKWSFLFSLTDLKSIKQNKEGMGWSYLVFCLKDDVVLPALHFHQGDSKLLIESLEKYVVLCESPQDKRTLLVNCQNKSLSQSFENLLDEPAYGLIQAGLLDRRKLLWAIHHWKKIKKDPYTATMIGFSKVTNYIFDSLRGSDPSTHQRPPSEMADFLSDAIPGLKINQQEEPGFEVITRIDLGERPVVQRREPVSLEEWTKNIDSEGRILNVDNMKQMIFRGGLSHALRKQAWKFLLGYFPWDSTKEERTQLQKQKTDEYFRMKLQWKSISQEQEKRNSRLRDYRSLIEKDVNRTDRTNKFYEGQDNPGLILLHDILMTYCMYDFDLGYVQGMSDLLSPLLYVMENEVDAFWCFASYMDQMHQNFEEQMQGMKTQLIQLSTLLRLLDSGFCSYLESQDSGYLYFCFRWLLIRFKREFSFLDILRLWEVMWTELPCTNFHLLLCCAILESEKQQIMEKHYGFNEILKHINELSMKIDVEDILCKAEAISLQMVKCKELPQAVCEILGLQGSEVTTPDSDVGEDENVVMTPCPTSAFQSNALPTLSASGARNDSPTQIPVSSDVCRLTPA
Chain of UniProt Q9Y5J6 (Q9Y5J6 whole entry, looked up): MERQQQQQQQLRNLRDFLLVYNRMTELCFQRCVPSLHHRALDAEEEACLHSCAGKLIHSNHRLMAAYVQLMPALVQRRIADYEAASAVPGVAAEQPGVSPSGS
Chain of UniProt P35270 (P35270 whole entry, looked up): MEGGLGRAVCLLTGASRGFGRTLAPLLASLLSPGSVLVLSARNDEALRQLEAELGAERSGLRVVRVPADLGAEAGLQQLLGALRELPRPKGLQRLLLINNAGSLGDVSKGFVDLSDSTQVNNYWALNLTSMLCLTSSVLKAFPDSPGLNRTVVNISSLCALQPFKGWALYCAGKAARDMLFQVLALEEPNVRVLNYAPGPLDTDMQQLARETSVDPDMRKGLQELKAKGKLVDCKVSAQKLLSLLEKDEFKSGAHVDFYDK

Compound in the first assay: CNC(=O)c1ccc(Nc2ncc(C(F)(F)F)c(NCc3nccnc3N(C)S(C)(=O)=O)n2)cc1 [defactinib]
Kind of assay: log2 fold change, soluble protein after heating vs DMSO (PISA); higher = thermal stabilisation; K562 cells, 10 uM, 30 min; active = over 0.2 and 3.5 SD of the protein, either way, in both replicates (recomputed). In short, it runs like this: (§1)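 For each measurement, 10 μM compound was applied for 30 min to K562 cells at 2×10^6 cells/mL. Aliquots were heated for 3 min across 48°C-58°C, pooled, and extracted in PBS with 0.5% NP-40 at 4°C; the supernatant after 21,000xg for 90 min was soluble protein. This was quantified by TMTpro 16plex LC-MS/MS with channel sums equalised, and thermal stability was reported relative to control samples from duplicates, on a log2 fold-change scale.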
Consider STXBP2 isoform 3 (UniProt Q15833), for which the log2 fold change is -0.133 (inactive).
On to SLC27A2 (UniProt O14975), for which the log2 fold change was -0.006 (inactive).
On to SNX2 (UniProt O60749), for which the log2 fold change was -0.068 (inactive).
In the case of SLC39A11 (UniProt Q8N1S5), the log2 fold change is 0.074 (inactive).
With TBC1D15 isoform 3 (UniProt Q8TC07), the log2 fold change is -0.09 (inactive).
TBRG4 (UniProt Q969Z0): the log2 fold change was -0.25 (inactive).
For SLC6A6 (UniProt P31641), the log2 fold change is -0.051 (inactive).
Turning to TERF2IP (UniProt Q9NYB0), the log2 fold change is -0.195 (inactive).
On to SP1 (UniProt P08047), for which the log2 fold change is 0.01 (inactive).
SYNE2 isoform 2 (UniProt Q8WXH0): the log2 fold change is 0.029 (inactive).
With SULT1A1 (UniProt P50225), the log2 fold change was -0.214 (inactive).
As to TIMM10B (UniProt Q9Y5J6), the log2 fold change is -0.074 (inactive).
Still for that read-out and setting: the same measure for TAMM41 isoform 3 (UniProt Q96BW9): 0.015 (inactive).
Still for that read-out and setting: the same measure for TAX1BP1 (UniProt Q86VP1): -0.038 (inactive).
The same measure, in the same setting: the same measure for SNUPN (UniProt O95149): -0.056 (inactive).

Compound in another assay: CNCc1ccc(-c2[nH]c3cc(F)cc4c3c2CCNC4=O)cc1 [rucaparib]
The description is as above. An outline of the steps: as §1
On to SUGP1 (UniProt Q8IWZ8), for which the log2 fold change was -0.016 (inactive).
Turning to TBC1D9B (UniProt Q66K14), the log2 fold change is 0.009 (inactive).
On the same count and under the same terms, the value for STARD3NL (UniProt O95772) was -0.164 (inactive); that for SLC25A4 (UniProt P12235) was -0.061 (inactive); that for SLC30A10 (UniProt Q6XR72) was -0.073 (inactive).
With SMC5 (UniProt Q8IY18), the log2 fold change is 0.015 (inactive).
Same read-out and setting: the value for SRPRB (UniProt Q9Y5M8) was 0.151 (inactive); that for SPR (UniProt P35270) was 0.043 (inactive).
Regarding TANK (UniProt Q92844), the log2 fold change is -0.016 (inactive).
Turning to SLC4A2 (UniProt P04920), the log2 fold change is 0.064 (inactive).
TMBIM6 isoform 2 (UniProt P55061): the log2 fold change is -0.065 (inactive).
Same read-out and setting: the same measure for SLC25A42 (UniProt Q86VD7): 0.021 (inactive); for SLK isoform 2 (UniProt Q9H2G2): 0.048 (inactive).
As to TBCD (UniProt Q9BTW9), the log2 fold change was 0 (inactive).
Take SUPT16H (UniProt Q9Y5B9): the log2 fold change is -0.104 (inactive).
Consider SUOX (UniProt P51687), for which the log2 fold change was -0.037 (inactive).
Consider STK4 (UniProt Q13043), for which the log2 fold change is -0.008 (inactive).
On to TK1 (UniProt P04183), for which the log2 fold change is -0.015 (inactive).
SSR3 isoform 2 (UniProt Q9UNL2): the log2 fold change was -0.049 (inactive).
Regarding SRI (UniProt P30626), the log2 fold change is -0.012 (inactive).
On the same count and under the same terms, the same measure for TARS2 (UniProt Q9BW92): 0.009 (inactive); for SNX11 (UniProt Q9Y5W9): -0.001 (inactive); for TATDN2 (UniProt Q93075): -0.175 (inactive).
On to STXBP2 isoform 3 (UniProt Q15833), for which the log2 fold change is 0.157 (inactive).
For the target SLC27A2 (UniProt O14975), the log2 fold change is 0.056 (inactive).
For the target SNX2 (UniProt O60749), the log2 fold change is -0.004 (inactive).
The same measure, in the same setting: the same measure for SLC39A11 (UniProt Q8N1S5): -0.518 (active); for TBC1D15 isoform 3 (UniProt Q8TC07): 0.059 (inactive).
TBRG4 (UniProt Q969Z0): the log2 fold change is 0.008 (inactive).
Take SLC6A6 (UniProt P31641): the log2 fold change was 0.065 (inactive).
In the case of TERF2IP (UniProt Q9NYB0), the log2 fold change is -0.052 (inactive).
The same measure, in the same setting: the same measure for SP1 (UniProt P08047): 0.066 (inactive); for SYNE2 isoform 2 (UniProt Q8WXH0): -0.045 (inactive); for SULT1A1 (UniProt P50225): -0.048 (inactive).
In the case of TIMM10B (UniProt Q9Y5J6), the log2 fold change was 0.017 (inactive).
Take TAMM41 isoform 3 (UniProt Q96BW9): the log2 fold change was 0.036 (inactive).
TAX1BP1 (UniProt Q86VP1): the log2 fold change is -0.003 (inactive).
On the same count and under the same terms, the value for SNUPN (UniProt O95149) was -0.027 (inactive).

Compound in a further assay: CNc1nc(-c2ccc3c(N)n[nH]c3c2)cc(N2C[C@@H](C(=O)NC3CCCCC3)CC[C@H]2C)n1
The description is as above. An outline of the steps:
as §1
SUGP1 (UniProt Q8IWZ8): the log2 fold change is -0.074 (inactive).
As for TBC1D9B (UniProt Q66K14), the log2 fold change was -0.01 (inactive).
For the target STARD3NL (UniProt O95772), the log2 fold change was -0.052 (inactive).
As for SLC25A4 (UniProt P12235), the log2 fold change is -0.026 (inactive).
On the same count and under the same terms, the same measure for SLC30A10 (UniProt Q6XR72): -0.036 (inactive); for SMC5 (UniProt Q8IY18): -0.046 (inactive); for SRPRB (UniProt Q9Y5M8): 0.032 (inactive).
Same read-out and setting: the value for SPR (UniProt P35270) was 0.026 (inactive).
On the same count and under the same terms, the same measure for TANK (UniProt Q92844): 0.052 (inactive).
For the target SLC4A2 (UniProt P04920), the log2 fold change is 0.008 (inactive).
In the case of TMBIM6 isoform 2 (UniProt P55061), the log2 fold change was -0.006 (inactive).
Regarding SLC25A42 (UniProt Q86VD7), the log2 fold change was 0.035 (inactive).
With SLK isoform 2 (UniProt Q9H2G2), the log2 fold change is 0.02 (inactive).
On to TBCD (UniProt Q9BTW9), for which the log2 fold change was -0.031 (inactive).
Consider SUPT16H (UniProt Q9Y5B9), for which the log2 fold change was 0.024 (inactive).
On the same count and under the same terms, the value for SUOX (UniProt P51687) was -0.022 (inactive); that for STK4 (UniProt Q13043) was 0.012 (inactive).
In the case of TK1 (UniProt P04183), the log2 fold change is -0.003 (inactive).
On the same count and under the same terms, the value for SSR3 isoform 2 (UniProt Q9UNL2) was -0.052 (inactive); that for SRI (UniProt P30626) was -0.021 (inactive); that for TARS2 (UniProt Q9BW92) was -0.098 (inactive).
The same measure, in the same setting: the value for SNX11 (UniProt Q9Y5W9) was 0.055 (inactive).
With TATDN2 (UniProt Q93075), the log2 fold change is 0 (inactive).
STXBP2 isoform 3 (UniProt Q15833): the log2 fold change is 0.142 (inactive).
On to SLC27A2 (UniProt O14975), for which the log2 fold change was 0.333 (active).
With SNX2 (UniProt O60749), the log2 fold change was 0.024 (inactive).
Take SLC39A11 (UniProt Q8N1S5): the log2 fold change is -0.015 (inactive).
Turning to TBC1D15 isoform 3 (UniProt Q8TC07), the log2 fold change was -0.012 (inactive).
On to TBRG4 (UniProt Q969Z0), for which the log2 fold change was -0.144 (inactive).
On the same count and under the same terms, the value for SLC6A6 (UniProt P31641) was -0.061 (inactive); that for TERF2IP (UniProt Q9NYB0) was -0.016 (inactive); that for SP1 (UniProt P08047) was -0.023 (inactive).
On to SYNE2 isoform 2 (UniProt Q8WXH0), for which the log2 fold change was 0.049 (inactive).
As to SULT1A1 (UniProt P50225), the log2 fold change is 0.05 (inactive).
Still for that read-out and setting: the value for TIMM10B (UniProt Q9Y5J6) was -0.106 (inactive); that for TAMM41 isoform 3 (UniProt Q96BW9) was -0.006 (inactive).
The same measure, in the same setting: the value for TAX1BP1 (UniProt Q86VP1) was -0.06 (inactive); that for SNUPN (UniProt O95149) was -0.04 (inactive).
